Compound activity: PubChem, several laboratories
sEH activator – soluble epoxide hydrolase activators, primary screen, biochemical, human sEH | Bifunctional epoxide hydrolase 2 (Homo sapiens), P34913 | purified human sEH enzymatic activity, activator screen | activation, % at 2 µM | 91,000 compounds, 0.04% hits; in the data active means activation above about 37%
CYP2C19 activ – human CYP2C19 activators, primary screen, biochemical, luminescence. Cytochrome P450 2C19 (Homo sapiens), P33261. recombinant CYP2C19, luciferin-H EGE luminescence; stronger effect = higher value; 0 = fully inhibited enzyme, 1 = untreated enzyme. activation factor at 5 µM. 96,000 tested, under 10 active;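 active means activation factor of at least 2 at 5 µM in the primary screen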
sEH inh – soluble epoxide hydrolase inhibitors, primary screen, biochemical, human sEH. AID 707, 2007. recombinant human sEH enzymatic activity assay. 91,000 compounds, 0.34% hits. inhibition, % at 2 µM; in the data active means inhibition above about 80%
CYP2C9 inhib – blockers of cytochrome P450 2C9 activity – biochemical, luminescence, ADME assay, primary screen | 96,000 compounds, 20% hits | CYP2C9 Supersomes, luciferin-H conversion | inhibition, % at 5 µM | P11712;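 active means blocking of liver enzyme CYP2C9 beyond about 50% at 5 µM, limit read from the data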
CYP2C19 inh – blockers of cytochrome P450 2C19 activity – biochemical, luminescence, ADME assay, primary screen | CYP2C19 Supersomes, luciferin-H EGE luminescence, 30 min | inhibition, % at 5 µM | 96,000 compounds, 21% hits | P33261 | AID 778, 2007;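 active means CYP2C19 inhibition above a set limit at 5 µM in the primary screen, cut at about 50% in these data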
CYP2C9 activ – human CYP2C9 activators, primary screen, biochemical, luminescence; Cytochrome P450 2C9 (Homo sapiens), P11712; recombinant CYP2C9, luciferin-H conversion; stronger effect = higher value; factor 1 = untreated enzyme, 0 = blocked; activation factor at 5 µM; 96,000 compounds, 1.4% hits; AID 1024, 2008;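 active means activation factor of 2 or more for CYP2C9 at a 5 µM dose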
Of the large screens only hits and unclear results are named; the others gave an inactive call. An excerpt weighted towards active compounds, which were near 27% of everything screened.

Nc1c(N(C(=O)Nc2ccc(Cl)c(Cl)c2)C2CCCC2)c(=O)[nH]c(=O)n1Cc1ccccc1	none
CCC(CC)C(=O)N(CCc1ccc(OC)cc1)Cc1nc2ccccc2c(=O)[nH]1	none
CCCN(CCC)Cc1c(C(=O)OCC)nnn1-c1nonc1N	none
Cn1cccc1C(=O)NC(=O)COC(=O)C12CC3CC(CC(O)(C3)C1)C2	none
CCOC(=O)/C(C#N)=C/c1ccc(OCC(=O)Nc2ccc(OC)cc2)c(OC)c1	CYP2C9 inhib 59.4 (no result: sEH activator, sEH inh)
COc1ccc(CNC(=O)CN2C(=O)C(C)N(c3ccc(C)cc3)C2=O)cc1 (configuration not stated)	CYP2C9 inhib 78, CYP2C19 inh 94
CCCCCc1c(O)nc(SCC(=O)O)[nH]c1=O	none (no result: CYP2C19 activ, CYP2C9 inhib, CYP2C19 inh, CYP2C9 activ)
CCn1c2ccccc2c2nnc(SCC(=O)Nc3ncccn3)nc21	none (no result: sEH activator, sEH inh)
O=C(Oc1cccc(Br)c1)c1cccnc1	none
O=C(CN1CCN(S(=O)(=O)c2ccc(Br)cc2)CC1)Nc1ccc2c(c1)OCO2	CYP2C9 inhib 63, CYP2C19 inh 81
COC(=O)C(CCCCN1C(=O)C2C3C=CC(C3)C2C1=O)N1C(=O)C2C3C=CC(C3)C2C1=O (configuration not stated)	CYP2C9 inhib 59.1
COCCNC(=O)CS(=O)Cc1nc(-c2ccc(OC)cc2)oc1C (configuration not stated)	none (no result: sEH activator, sEH inh)
CCc1ccc2oc(-c3cc(N)cc(C)c3O)nc2c1	CYP2C9 inhib 93.7, CYP2C19 inh 95.1
Cn1c(SCc2nc3ccccc3[nH]2)nnc1-c1cnccn1	none (no result: sEH activator, sEH inh)
CCCOc1ccccc1C1NC(=O)NC(C)=C1C(=O)OCCOCC (configuration not stated)	none
COC(=O)c1nnn(-c2nonc2N)c1CSc1ccccn1	CYP2C19 inh 80.1 (no result: sEH activator, sEH inh)
N=c1cc(C2(O)CCCCC2)n2c(nc3ccccc32)s1	CYP2C9 inhib 58.0
O=C1CC(c2ccco2)CC2=C1C=Nc1ccccc1N2 (configuration not stated)	CYP2C9 inhib 76.1, CYP2C19 inh 63.1
COC(=O)c1ccccc1NC(=O)CN(C)S(=O)(=O)c1ccc(OC)c(C)c1	CYP2C19 inh 99.6
COc1ccc(Cn2cc3c(-c4ccc(F)cc4)nnc-3c3cc(OC)c(OC)cc32)cc1	none
COC(=O)C(CCCCNC(=O)OCc1ccccc1)NC(=O)CN (configuration not stated)	CYP2C19 inh 51
O=C(CCn1ccc2ccccc21)Nc1ccc(N2CCOCC2)cc1	CYP2C19 inh 55.2
Cc1cc(OCC(=O)Nc2ccncc2)cc(C)c1Br	CYP2C9 inhib 99, CYP2C19 inh 100
O=C(NCc1ccc(OC(F)(F)F)cc1)C1CC(c2ccccc2[N+](=O)[O-])=NO1 (configuration not stated)	CYP2C9 activ 3.1
Cc1ccc(-c2ccc(=O)n(CCC(=O)NCc3ccccn3)n2)cc1	none
C=CCn1c(SCC(=O)NCc2ccco2)nnc1-c1ccc2ccccc2n1	CYP2C9 inhib 59
Cc1cccc(Cn2cnc3c(nnn3Cc3ccc(F)cc3)c2=O)c1	CYP2C19 inh 57.9, CYP2C9 activ 2.5
